IL1B secr inh = qHTS for Inhibitors of Inflammasome Signaling: IL-1-beta AlphaLISA Primary Screen; AID 743279, 2014; 360,000 compounds, 4.7% hits; activity change, % at 57.5 µM; THP-1 LPS/ATP IL-1B secretion, AlphaLISA, 16 h; hits give low values; in the data active = activity change below about -50%; inconclusive = mostly about -30% to -49%; also: % is scaled to controls: 0 for no effect and ±100 for the full control effect
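THP-1 cells pretreated 1 hr with compounds (up to 57.5 uM final), then stimulated with LPS (250 ng/mL final) plus ATP (1.25 mM final); secreted IL-1B measured by AlphaLISA after 16 hr, decreased signal indicating inhibition.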
TDP1 cell CPT = qHTS for Inhibitors of human tyrosyl-DNA phosphodiesterase 1 (TDP1): qHTS in cells in presence of CPT; chicken DT40 Tdp1-/-;hTDP1 cells + 20 nM CPT, ATP luminescence, 48 h; Potency, µM (titrated, usually from 46.2 µM), without a hit: top-dose activity change, negative = growth inhibition, hits mostly inhibitors; 420,000 compounds, 12% hits; AID 686979, 2013; also: potency is read from the fitted curve at half-maximal effect; % is scaled to controls: 0 for no effect and ±100 for the full control effect; nearly all actives have a fitted effect of over 55% in size
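Cell growth measured by CellTiter-Glo luminescence after a minimum 48 h, 37 C compound exposure with 20 nM CPT in Tdp1-knockout DT40 cells stably expressing hTDP1, seeded 400/well; qHTS titration format.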
TDP1 cell noCPT = qHTS for Inhibitors of human tyrosyl-DNA phosphodiesterase 1 (TDP1): qHTS in cells in absence of CPT. DT40 Tdp1-/- hTDP1 cells, no CPT, ATP luminescence, 48 h. Potency, µM (titrated, usually from 46.2 µM), for inactives: top-dose activity change, negative = growth inhibition, hits mostly inhibitors. 420,000 compounds, 15% hits. AID 686978, 2013; also: potency is read from the fitted curve at half-maximal effect; % is scaled to controls: 0 for no effect and ±100 for the full control effect; nearly all actives have a fitted effect of over 55% in size
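No-CPT arm: Tdp1-/-;hTDP1 DT40 cells (400/well) plus compounds, incubated ≥48 hr at 37 °C. Readout CellTiter-Glo luminescence.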
TDP1 block = qHTS Assay for Inhibitors of Tyrosyl-DNA Phosphodiesterase (TDP1); Tyrosyl-DNA phosphodiesterase 1 (Homo sapiens), Q9NUW8; recombinant TDP1, AlphaScreen DNA substrate cleavage; Potency, µM (titrated, usually from 130 µM), for inactives: at the highest dose activity change, negative = inhibition, actives largely listed as inhibitors; 350,000 compounds, 0.28% hits; also: potency is read from the fitted curve at half-maximal effect; % is scaled to controls: 0 for no effect and ±100 for the full control effect; nearly all actives have a fitted effect of over 40% in size
Target sequence (Q9NUW8 whole entry, looked up): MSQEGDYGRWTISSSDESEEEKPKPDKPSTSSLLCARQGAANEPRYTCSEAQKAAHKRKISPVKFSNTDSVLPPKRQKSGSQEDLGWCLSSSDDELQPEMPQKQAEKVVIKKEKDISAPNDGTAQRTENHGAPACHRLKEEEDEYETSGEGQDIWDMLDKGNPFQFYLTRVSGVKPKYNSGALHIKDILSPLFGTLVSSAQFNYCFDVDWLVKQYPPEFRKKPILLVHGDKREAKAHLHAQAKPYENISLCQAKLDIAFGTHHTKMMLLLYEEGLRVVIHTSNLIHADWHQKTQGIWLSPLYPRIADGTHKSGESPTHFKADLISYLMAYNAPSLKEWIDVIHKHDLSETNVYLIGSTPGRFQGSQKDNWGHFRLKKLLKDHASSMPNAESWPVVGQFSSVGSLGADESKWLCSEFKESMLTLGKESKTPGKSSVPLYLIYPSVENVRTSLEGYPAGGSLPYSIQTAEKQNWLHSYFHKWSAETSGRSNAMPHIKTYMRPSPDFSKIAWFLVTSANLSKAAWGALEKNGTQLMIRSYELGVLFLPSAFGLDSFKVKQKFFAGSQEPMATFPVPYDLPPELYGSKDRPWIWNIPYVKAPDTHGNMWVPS
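Compounds were preincubated with Tdp1 (1 nM final) for 15 min at room temperature before substrate (15 nM final) started a 5 min reaction; beads (10 ug/ml final) were then added for 10 min before AlphaScreen detection.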
TGFb inhibitor = qHTS for Inhibitors of TGF-b | HepG2 CAGA-GFP TGF-b/SMAD3 reporter, GFP fluorescence, 18 h; TGF-beta stimulated, 500 pg/mL final | Potency, µM (highest dose often 46.1 µM), for inactives: at the highest dose activity, negative = inhibition, most hits filed as inhibitors | 410,000 compounds, 1.2% hits | AID 588855, 2011; also: potency is read from the fitted curve at half-maximal effect; % is scaled to controls: 0 for no effect and ±100 for the full control effect; nearly all actives have a fitted effect of over 65% in size
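Smad-responsive CAGA-GFP expression was quantified in HEPG2 cells exposed to compounds and 500 pg/mL final TGF-beta for 18 h at 37 degrees C; unstimulated wells defined full inhibition.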
HepG2 viability = qHTS for Inhibitors of TGF-b: Cytotox Counterscreen. HepG2 CAGA-GFP viability, ATP luminescence, 18 h. Potency, µM (series often up to 46.1 µM), inactives show at the highest dose activity change, negative = cytotoxicity, actives largely listed as cytotoxic. 410,000 compounds, 0.76% hits. AID 588856, 2011; also: potency is read from the fitted curve at half-maximal effect
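CellTiter-Glo luminescence gave cytotoxicity after 18 hours at 37 degrees C. The cells were HepG2 CAGA-GFP in 1% FBS DMEM, stimulated with 500 pg/mL TGF-beta after compound addition. %Activity was normalised to no-cell wells (complete cell-killing) and DMSO (no toxicity), and curves were fitted and classified.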
The depositor's hits bear a star; [ ] = another dose, or the depositor's remark. Only some compounds are listed: those with a hit (about 19% of all), similar ones and a draw of the others. Unless noted, calls follow the shape of the dose curve; as a rule, active = well fitted curve in the direction sought with a large enough effect; inconclusive = small, poorly fitted or top-dose-only effect, or another doubt; inactive = no such curve, though single readings can be large; an effect the other way counts as inactive or inconclusive.

How did COc1ccc(/C=N\NC(=O)c2ccccc2F)cc1COc1ccc(F)cc1F do in these assays?
IL1B secr inh: 65.7; TDP1 cell CPT: 2.59µM*; TDP1 cell noCPT: 2.59µM*; TDP1 block: 2.0%; TGFb inhibitor: inconclusive; HepG2 viability: -23.5%

How did Fc1ccccc1Nc1nc(N2CCOCC2)nc(N2CCOCC2)n1 do in these assays?
IL1B secr inh: -19.0; TDP1 cell CPT: 20.6µM*; TDP1 cell noCPT: inconclusive; TGFb inhibitor: inconclusive; HepG2 viability: -39.1%

What do the screens show for `CCOc1ccc(-c2nonc2NC(=O)c2oc3ccc(F)cc3c2C)cc1`?
TDP1 cell CPT: 0.92µM*; TDP1 cell noCPT: 0.82µM*; TDP1 block: 0.5%; TGFb inhibitor: inconclusive; HepG2 viability: -16.0%

Results for COc1ccccc1NC(C)C(=O)c1c[nH]c2ccccc12 (stereo not drawn) ?
TDP1 cell CPT: 11.2µM*; TDP1 cell noCPT: inconclusive; TGFb inhibitor: -21.1%; HepG2 viability: -22.3%

Results for Cc1ccc(Cl)cc1N1CCN(S(=O)(=O)c2ccc(-c3cnc(C4CC4)o3)cc2)CC1 ?
TDP1 cell CPT: inconclusive; TDP1 cell noCPT: 13µM*; TDP1 block: 8.8%; TGFb inhibitor: inconclusive; HepG2 viability: -21.8%

Results for Nc1cc(=O)[nH]c(SCc2cccc(Cl)c2)n1 ?
IL1B secr inh: 84.3; TDP1 cell CPT: 23.1µM*; TDP1 cell noCPT: inconclusive; TDP1 block: 3.1%; TGFb inhibitor: 3.9%; HepG2 viability: -3.8%

How did O=C1C=C(c2ccc3c(c2)OCO3)C[C@@H](c2ccc3c(c2)OCO3)C1 do in these assays?
IL1B secr inh: 10.6; TDP1 cell CPT: -8.8%; TDP1 cell noCPT: -23.1%; TDP1 block: -0.4%; TGFb inhibitor: -1.5%; HepG2 viability: -1.6%

Results for CN(C)c1ccc(CNC(=O)C2CCCN(S(=O)(=O)c3ccc4c(c3)oc(=O)n4C)C2)cc1 (stereo not drawn) ?
TDP1 cell CPT: inconclusive; TDP1 cell noCPT: -18.3%; TDP1 block: 1.3%; TGFb inhibitor: 1.6%; HepG2 viability: -1.5%

What do the screens show for `Cc1ccc(C(=O)N/N=C/C2=Cc3ccccc3OC2C)cc1` (stereo not drawn)?
IL1B secr inh: -19.9; TDP1 cell CPT: inconclusive; TDP1 cell noCPT: 14.6µM*; TDP1 block: 5.3%; TGFb inhibitor: 14.1%; HepG2 viability: -1.2%

What do the screens show for `COCc1c(C(=O)N2CCN(c3ncccn3)CC2)oc2ccccc12`?
IL1B secr inh: 10.1; TDP1 cell CPT: 14.6µM*; TDP1 cell noCPT: inconclusive; TDP1 block: -0.6%; TGFb inhibitor: 3.4%; HepG2 viability: -13.0%

What do the screens show for `COCCNC(=O)[C@@]1(Cc2ccccc2)C=C[C@@H](C)N1C(=O)OC`?
TDP1 block: 2.7%

Results for O=C(c1c[nH]c2ccccc12)C(O)C(c1ccccc1)N1CCOCC1 (stereo not drawn) ?
IL1B secr inh: 19.2; TDP1 cell CPT: -20.0%; TDP1 cell noCPT: inconclusive; TDP1 block: 0.0%; TGFb inhibitor: 8.6%; HepG2 viability: -35.6%

Results for CCN1C(=O)[C@H]2[C@H]3[C@H](O)[C@H](O)C/C(=N/O[C@@H](C)c4cc(-c5c(C)cc(C)cc5C)no4)[C@@H]3CC[C@@H]2C1=O ?
TDP1 block: 9.0%[21 µM]
